Measured values published in PubChem BioAssay (NCI).
Compounds without any hit were thinned out: in the full panel of roughly 79,000, 15% have a hit. Activity calls are given as the source filed them. Rule as the data show it: active = growth inhibition above about 70%; inactive = the rest.

How the values were obtained:
[1] = NCI Yeast Anticancer Drug Screen. Data for the wt1 strain (AID 149);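 also: 0% = growth of vehicle-treated wt1 cultures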; settings: S. cerevisiae wt1 strain (SPY 50644) growth inhibition, hits give high values
How it was run: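 wt1 strain grown with compound or vehicle; inhibition taken from the growth difference.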

[2] = NCI Yeast Anticancer Drug Screen. Data for the rad50EPP+ strain (AID 151);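 also: 0% = growth of vehicle-treated control cultures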; settings: S. cerevisiae rad50 mutant strain, hits give high values
How it was run: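 Strain rad50EPP+; compound exposure; % growth inhibition vs vehicle.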

[3] = NCI Yeast Anticancer Drug Screen. Data for the mgt1 strain (AID 153); settings: S. cerevisiae mgt1 mutant growth inhibition, hits give high values
How it was run: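 Read-out: yeast growth inhibition vs vehicle control. Strain mgt1, drawn from a panel altered in DNA damage repair or cell cycle control.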

[4] = NCI Yeast Anticancer Drug Screen. Data for the rad50 strain (AID 155);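 also: 0% = growth of vehicle-only cultures of the same strain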; settings: S. cerevisiae rad50 strain growth inhibition, hits give high values
How it was run: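 DNA repair mutant yeast, compound exposure, growth read-out; inhibition is taken relative to vehicle.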

[5] = NCI Yeast Anticancer Drug Screen. Data for the mec2-1 strain (AID 157); settings: S. cerevisiae mec2-1 strain, hits give high values
How it was run: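 Cells of the genetically defined mec2-1 yeast strain are incubated with test compound. Inhibition of growth is calculated against vehicle-treated controls.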

[6] = NCI Yeast Anticancer Drug Screen. Data for the rad14 strain (AID 159);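 also: 0% = growth of vehicle-treated control cultures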; settings: S. cerevisiae rad14 strain growth inhibition, hits give high values
How it was run: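 DNA repair-defective yeast, compound-exposed; % growth inhibition derived by comparison with vehicle-treated controls.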

[7] = NCI Yeast Anticancer Drug Screen. Data for the sgs1 mgt1 strain (AID 161);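 also: 0% = growth of cultures given vehicle only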; settings: S. cerevisiae sgs1 mgt1 strain, hits give high values
How it was run: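 Inhibition of yeast growth, normalised to vehicle-treated controls, is reported for a strain bearing genetic alterations in DNA damage repair.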

[8] = NCI Yeast Anticancer Drug Screen. Data for the CLN2oe strain (AID 163);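 also: 0% = growth of vehicle-only control cultures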; settings: S. cerevisiae CLN2oe strain, hits give high values
How it was run: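 Strain altered in cell-cycle control, incubated with compound; growth compared to solvent-treated controls.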

[9] = NCI Yeast Anticancer Drug Screen. Data for the cln2 rad14 strain (AID 165);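 also: 0% = growth equal to vehicle treated cultures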; settings: S. cerevisiae cln2 rad14 strain, hits give high values
How it was run: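 The screen exposed genetically defined yeast (cln2 rad14) to test compounds and scored growth inhibition relative to vehicle-treated controls.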

[10] = NCI Yeast Anticancer Drug Screen. Data for the bub3 strain (AID 167); settings: S. cerevisiae bub3 mutant strain, hits give high values
How it was run: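 In this screen, a yeast mutant lacking normal mitotic checkpoint function is challenged with compound. Relative growth versus vehicle gives the inhibition value.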

[11] = NCI Yeast Anticancer Drug Screen. Data for the wt2 strain (AID 169);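 also: 0% = growth of vehicle-treated yeast cultures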; settings: S. cerevisiae wt2 strain growth inhibition, hits give high values
How it was run: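 Steps: yeast strain treated with compound; growth recorded; inhibition calculated relative to cultures given vehicle alone.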

[12] = NCI Yeast Anticancer Drug Screen. Data for the mlh1 strain (AID 171);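 also: 0% = growth of vehicle-treated control cultures of the same strain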; settings: S. cerevisiae mlh1 strain growth inhibition, hits give high values
How it was run: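 Yeast screen: mutant strain plus compound, growth scored against vehicle control wells.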

[13] = NCI Yeast Anticancer Drug Screen. Data for the sgs1 strain (AID 173);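 also: 0% = growth of vehicle-only control cultures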; settings: S. cerevisiae sgs1 mutant, hits give high values
How it was run: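 Inhibition of yeast growth served as the measure. The mutant strain was treated with each compound, and growth was normalised to cultures receiving vehicle alone.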

[14] = NCI Yeast Anticancer Drug Screen. Data for the mlh1 rad18 strain (AID 175); settings: S. cerevisiae mlh1 rad18 strain growth inhibition, hits give high values
How it was run: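 Compound-treated yeast growth, normalised to vehicle controls. Strain bears defined DNA repair mutations.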

[15] = NCI Yeast Anticancer Drug Screen. Data for the rad18 strain (AID 177); settings: S. cerevisiae rad18 mutant growth inhibition, hits give high values
How it was run: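 Inhibition values reflect reduced yeast growth compared with vehicle-treated controls, using a strain engineered with a DNA damage repair defect.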

[16] = at 5.0 µM (retest, dose inferred, filed as 0.5)
[17] = at 50.0 µM (retest, dose inferred, filed as 5.0)

Measured: growth inhibition

O=[N+]([O-])c1cccc2nc3ccccc3c(NCCC[N+]3([O-])CCOCC3)c12
active: [1]; at 100.0 µM 87% | [2]; at 33.0 µM 79% | [2]; at 100.0 µM 92% | [3]; at 100.0 µM 85% | [4]; at 11.0 µM 88% | [4]; at 33.0 µM 94% | [4]; [17] 92% | [4]; at 50.0 µM 83.4% | [4]; at 100.0 µM 95% | [5]; at 11.0 µM 89% | [5]; at 33.0 µM 97% | [5]; [17] 98% | [5]; at 50.0 µM 82.8% | [5]; at 100.0 µM 97% | [6]; at 3.7 µM 87% | [6]; at 11.0 µM 96% | [6]; at 33.0 µM 98% | [6]; at 100.0 µM 97% | [7]; [16] 73% | [7]; [17] 93% | [7]; at 50.0 µM 79.6% | [8]; at 100.0 µM 91% | [9]; [16] 86% | [9]; [17] 98% | [9]; at 50.0 µM 94.6% | [10]; [17] 75% | [10]; at 100.0 µM 84% | [11]; at 100.0 µM 93% | [12]; at 100.0 µM 92% | [13]; at 3.7 µM 79% | [13]; at 11.0 µM 85% | [13]; at 33.0 µM 89% | [13]; at 100.0 µM 93% | [14]; [16] 71% | [14]; [17] 98% | [14]; at 50.0 µM 94.5% | [15]; at 1.2 µM 95% | [15]; at 3.7 µM 95% | [15]; at 11.0 µM 96% | [15]; at 33.0 µM 97% | [15]; at 100.0 µM 95%
inactive: [1]; at 1.2 µM -78% | [1]; at 3.7 µM 5% | [1]; at 11.0 µM 16% | [1]; at 33.0 µM 47% | [2]; at 1.2 µM 6% | [2]; at 3.7 µM 19% | [2]; at 11.0 µM 42% | [3]; at 1.2 µM 1% | [3]; at 3.7 µM 5% | [3]; at 11.0 µM 17% | [3]; at 33.0 µM 55% | [4]; at 1.2 µM 37% | [4]; at 3.7 µM 65% | [4]; [16] 37% | [5]; at 1.2 µM 7% | [5]; at 3.7 µM 41% | [5]; [16] 9% | [6]; at 1.2 µM 38% | [8]; at 1.2 µM -15% | [8]; at 3.7 µM -13% | [8]; at 11.0 µM 10% | [8]; at 33.0 µM 55% | [10]; at 1.2 µM -9% | [10]; at 3.7 µM -13% | [10]; [16] -6% | [10]; at 11.0 µM -9% | [10]; at 33.0 µM 14% | [10]; at 50.0 µM 34.4% | [11]; at 1.2 µM -3% | [11]; at 3.7 µM -1% | [11]; at 11.0 µM 3% | [11]; at 33.0 µM 34% | [12]; at 1.2 µM 1% | [12]; at 3.7 µM 5% | [12]; at 11.0 µM 21% | [12]; at 33.0 µM 62% | [13]; at 1.2 µM 63%

O=C(O)CN(CCNC(=O)OCC1c2ccccc2-c2ccccc21)CCNC(=O)OCC1c2ccccc2-c2ccccc21
inactive: [1]; at 1.2 µM -1% | [1]; at 3.7 µM -4% | [1]; at 11.0 µM 2% | [2]; at 1.2 µM 0% | [2]; at 3.7 µM 4% | [2]; at 11.0 µM 5% | [2]; at 33.0 µM 7% | [2]; at 100.0 µM 5% | [3]; at 1.2 µM -4% | [3]; at 3.7 µM -1% | [3]; at 11.0 µM 9% | [4]; at 1.2 µM -3% | [4]; at 3.7 µM -9% | [4]; [16] -21% | [4]; at 11.0 µM 11% | [4]; [17] 36% | [5]; at 1.2 µM -3% | [5]; at 3.7 µM -5% | [5]; [16] -10% | [5]; at 11.0 µM -3% | [5]; [17] -6% | [6]; at 1.2 µM 0% | [6]; at 3.7 µM 1% | [6]; at 11.0 µM 34% | [7]; [16] -1% | [7]; [17] -4% | [8]; at 1.2 µM -1% | [8]; at 3.7 µM 1% | [8]; at 11.0 µM 2% | [9]; [16] 3% | [9]; [17] 15% | [10]; at 1.2 µM -1% | [10]; at 3.7 µM 0% | [10]; [16] -16% | [10]; at 11.0 µM 1% | [10]; [17] -9% | [12]; at 1.2 µM -1% | [12]; at 3.7 µM -3% | [12]; at 11.0 µM 11% | [13]; at 1.2 µM 0% | [13]; at 3.7 µM -1% | [13]; at 11.0 µM 9% | [14]; [16] 3% | [14]; [17] 62% | [15]; at 1.2 µM -2% | [15]; at 3.7 µM -2% | [15]; at 11.0 µM 4%
active: [1]; at 33.0 µM 71% | [1]; at 100.0 µM 94% | [3]; at 33.0 µM 98% | [3]; at 100.0 µM 95% | [4]; at 33.0 µM 97% | [4]; at 50.0 µM 93.7% | [4]; at 100.0 µM 94% | [5]; at 33.0 µM 98% | [5]; at 50.0 µM 95.3% | [5]; at 100.0 µM 96% | [6]; at 33.0 µM 98% | [6]; at 100.0 µM 95% | [7]; at 50.0 µM 95.5% | [8]; at 33.0 µM 96% | [8]; at 100.0 µM 90% | [9]; at 50.0 µM 93.5% | [10]; at 33.0 µM 93% | [10]; at 50.0 µM 95% | [10]; at 100.0 µM 94% | [12]; at 33.0 µM 98% | [12]; at 100.0 µM 96% | [13]; at 33.0 µM 97% | [13]; at 100.0 µM 94% | [14]; at 50.0 µM 95.1% | [15]; at 33.0 µM 95% | [15]; at 100.0 µM 94%

Cc1ccc(N(C=O)c2c([N+](=O)[O-])cc([N+](=O)[O-])c3c2=[N+]([O-])CN=3)cc1
inactive: [1]; at 1.2 µM 3% | [1]; at 3.7 µM 23% | [1]; at 11.0 µM 20% | [2]; at 1.2 µM 35% | [2]; at 3.7 µM 51% | [3]; at 1.2 µM 10% | [3]; at 3.7 µM -1% | [3]; at 11.0 µM 52% | [4]; at 1.2 µM 9% | [4]; at 3.7 µM 18% | [4]; [16] 13% | [4]; at 11.0 µM 25% | [5]; at 1.2 µM 8% | [5]; at 3.7 µM 19% | [5]; [16] 6% | [5]; at 11.0 µM 32% | [5]; at 50.0 µM 27.6%
active: [1]; at 33.0 µM 89% | [1]; at 100.0 µM 98% | [2]; at 11.0 µM 84% | [2]; at 33.0 µM 95% | [2]; at 100.0 µM 97% | [3]; at 33.0 µM 96% | [3]; at 100.0 µM 98% | [4]; at 33.0 µM 92% | [4]; [17] 83% | [4]; at 50.0 µM 71.5% | [4]; at 100.0 µM 98% | [5]; at 33.0 µM 95% | [5]; [17] 91%
